The full list was thinned out, with hits kept by preference.
NS1 inh: inhibitors of influenza NS1 protein function | hit rate 0.4% among 270,000 | Potency, µM (series often up to 46.1 µM), for the others: at the top dose activity, positive = more growth | AID 2326; also: potency is read from the fitted curve at half-maximal effect; actives are rising curves; nearly all actives have a fitted effect of over 50% in size
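Read-out: OD600 growth recovery of NS1-expressing budding yeast. Cells grown overnight at 30C in -URA glucose medium, washed, resuspended and diluted 1:100 in 2% galactose assay medium, pH 6.0. Same strain lacking NS1 served as positive control.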
LmPK inhibitor: inhibitors of Leishmania mexicana pyruvate kinase; hit rate 0.37% among 290,000; Q27686; Potency, µM (titrated, usually from 57.5 µM), without a hit: top-dose activity change, negative = inhibition, usual class: inhibitors; purified LmPK, Kinase-Glo ATP luminescence, 1 h; AID 1721; active = well fitted curve in the direction sought with a large enough effect; inconclusive = small, poorly fitted or top-dose-only effect, or another doubt; inactive = no such curve, though single readings can be large; an effect the other way counts as inactive or inconclusive; also: potency is read from the fitted curve at half-maximal effect; % is scaled to controls: 0 for no effect and ±100 for the full control effect
Target sequence (Q27686 whole entry, looked up): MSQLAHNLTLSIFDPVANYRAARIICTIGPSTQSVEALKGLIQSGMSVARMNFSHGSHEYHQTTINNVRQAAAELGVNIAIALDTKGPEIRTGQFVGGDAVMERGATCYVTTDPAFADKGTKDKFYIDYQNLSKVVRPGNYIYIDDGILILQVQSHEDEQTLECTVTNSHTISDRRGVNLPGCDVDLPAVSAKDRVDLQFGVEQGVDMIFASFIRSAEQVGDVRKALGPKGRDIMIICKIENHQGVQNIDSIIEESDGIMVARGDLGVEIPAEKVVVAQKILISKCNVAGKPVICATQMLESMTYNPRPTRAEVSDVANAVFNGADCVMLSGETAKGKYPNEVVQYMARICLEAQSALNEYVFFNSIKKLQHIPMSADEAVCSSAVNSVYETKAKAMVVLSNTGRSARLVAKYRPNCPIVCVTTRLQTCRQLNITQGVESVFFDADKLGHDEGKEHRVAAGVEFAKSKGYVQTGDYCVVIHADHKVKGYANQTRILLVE
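Purified LmPK (0.1 nM) with 0.5 mM PEP and 0.1 mM ADP in imidazole buffer pH 7.2 with MgCl2/KCl, 1 h at room temperature. ATP formed was read by luciferase luminescence and normalized to no-enzyme and uninhibited controls.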
CHX counter-1: counter-screen for Shiga toxin inhibitors: cycloheximide protein synthesis inhibition; AID 2314; cell reporter, cycloheximide protein synthesis inhibition counterscreen; hit rate 12% among 300,000; max response, %; in the data active = max response mostly above about 13%, no sharp cut-off; inactive = mostly below about 14%; also: read at 38.3 µM for the half of the compounds with a filed dose; 0% is about no effect
TbPYK inhibitor: T. brucei pyruvate kinase inhibition; Q57TT1; TbPYK enzyme, Kinase-Glo Plus ATP luminescence, 45 min; Potency, µM (highest dose often 76.8 µM), without a hit: top-dose activity, negative = inhibition, actives largely listed as inhibitors; hit rate 0.12% among 410,000; AID 624173; active = well fitted curve in the direction sought with a large enough effect; inconclusive = small, poorly fitted or top-dose-only effect, or another doubt; inactive = no such curve, though single readings can be large; an effect the other way counts as inactive or inconclusive; also: potency is read from the fitted curve at half-maximal effect; % is scaled to controls: 0 for no effect and ±100 for the full control effect; nearly all actives have a fitted effect of over 50% in size
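Quantitative HTS: titrated library compounds versus trypanosomal pyruvate kinase in TEA buffer (pH 7.2) containing KCl, MgCl2, BSA and Tween-20. Reactions were initiated with ADP, 130 uM final. Kinase-Glo Plus luminescence was read after 45 min at RT.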
SARS PLP yeast: inhibitors of SARS-CoV papain-like protease in yeast | S. cerevisiae expressing SARS-CoV PLpro, growth rescue | Potency, µM (series often up to 32.9 µM), inactives show at the highest dose activity, positive = growth rescue, hits mostly activators | hit rate 0.19% among 330,000 | AID 485353; also: potency is read from the fitted curve at half-maximal effect; 0% is about no effect; nearly all actives have a fitted effect of over 55% in size
Shiga toxin inh: Shiga toxin inhibition; hit rate 9.2% among 290,000; inhibition, % at 38.7 µM; Vero cells, Shiga toxin protein synthesis inhibition reporter; in the data active = inhibition mostly above about 28%, no sharp cut-off; inactive = mostly below about 43%; also: 0% is about no effect
CHX counter-2: protein synthesis counter-screen activity for Shiga toxin hits. Potency, µM (highest dose often 38.3 µM), inactives show at the top dose activity (activation), hits mostly activators. AID 2318. Cycloheximide counterscreen, protein synthesis reporter, Shiga toxin assay. hit rate 3% among 510. shares compounds with Shiga toxin inh; also: potency is read from the fitted curve at half-maximal effect; 0% is about no effect
* hit, by the source's call; ? = inconclusive; / = not tested or not shown; [ ] = another dose, or the depositor's remark. Unless noted, calls follow the shape of the full dose curve.

SMILES	NS1 inh	LmPK inhibitor	CHX counter-1	TbPYK inhibitor	SARS PLP yeast	Shiga toxin inh	CHX counter-2
O=C(CSc1nc(-c2ccccc2)nc2ccccc12)Nc1nccs1	-33.5%	2.3%	-2.8	5.1%	-1.3%	2.7	/
Cc1noc(/C=C/c2ccco2)c1S(=O)(=O)N1CCC(C(=O)N(C)Cc2ccccc2)CC1	7.2%	1.3%	12.9	-0.6%	-4.9%	40.1*	?
O=C(NCc1ccco1)c1noc2c1CCCC2	-5.0%	-1.4%	10.4	-0.3%	7.1%	41.9*	?
COC(=O)[C@]12CCCCC=C1N(Cc1ccccc1)C(=O)[C@H](CC(=O)NCc1cccc(C(F)(F)F)c1)C2	/	/	/	-1.9%	/	/	/
O=C(NN=Cc1ccc2c(c1)CCC2)c1cccc([N+](=O)[O-])c1	/	/	/	4.9%	/	/	/
COc1ccccc1CNC(=O)c1csc2c1CCCC2	/	3.5%	6.3	-7.4%	-5.7%	38.8*	3.3%
c1cc2c(cc1Cn1cnnn1)OCO2	7.3%	-8.7%	8.9	1.4%	-1.6%	158.3*	-2.2%
CC[C@]12C(=O)N(C)C[C@H]([C@@H]3C(=O)N(Cc4ccccc4)C(=O)[C@@H]31)N2C(=O)c1ccc(C(F)(F)F)cc1	/	/	/	-2.1%	/	/	/
CC[C@H](C)[C@H](NC(=O)[C@H](Cc1ccc(O)cc1)NC(=O)[C@H](Cc1cnc[nH]1)NC(=O)[C@H](CCCNC(=N)N)NC(=O)[C@H](CC(C)C)NC(=O)[C@H](C)NC(=O)[C@H](CO)NC(=O)[C@H](Cc1ccc(O)cc1)NC(=O)[C@H](Cc1ccc(O)cc1)NC(=O)[C@H](CCCNC(=N)N)NC(=O)[C@H](C)NC(=O)[C@H](CC(C)C)NC(=O)[C@H](CC(=O)O)NC(=O)[C@H](CCC(=O)O)NC(=O)[C@H](C)NC(=O)[C@@H]1CCCN1C(=O)[C@H](C)NC(=O)[C@H](CC(=O)O)NC(=O)[C@H](CCC(=O)O)NC(=O)CNC(=O)[C@@H]1CCCN1C(=O)[C@H](CC(N)=O)NC(=O)[C@H](CC(=O)O)NC(=O)[C@@H]1CCCN1C(=O)[C@H](CCCCN)NC(=O)[C@H](CO)NC(=O)[C@@H]1CCCN1C(=O)[C@@H](N)Cc1ccc(O)cc1)C(=O)N[C@@H](CC(N)=O)C(=O)N[C@@H](CC(C)C)C(=O)N[C@@H](CC(C)C)C(=O)N[C@H](C(=O)N[C@@H](CCCNC(=N)N)C(=O)N1CCC[C@H]1C(=O)N[C@@H](CCCNC(=N)N)C(=O)N[C@@H](Cc1ccc(O)cc1)C(N)=O)[C@@H](C)O	/	/	41.0	/	/	13.5	/
O=C1/C(=C/c2ccc(O)c(O)c2)SC(=S)N1Nc1ccccc1	/	-2.0%	10.6	-30.9%	5.4%	31.0	/
CCC1(c2ccc(F)cc2)NC(=O)N(CC(=O)N2CCN(C(=O)c3ccco3)CC2)C1=O (stereo unspecified)	/	/	/	0.4%	2.5%	/	/
COC(=O)c1ccc(C)c(NC(=O)CCSc2ccc(Cl)cc2)c1	?	-5.4%	9.9	1.4%	10.3%	100.5*	-2.9%
Cc1oc(C(C)(C)C)cc1C(=O)NCC(=O)NCC(=O)O	2.2%	-3.4%	2.0	6.1%	14.4%	49.8*	-3.5%
CCc1nnc(NS(=O)(=O)c2ccc(NC(=O)c3ccc([N+](=O)[O-])s3)cc2)s1	/	/	/	0.3%	/	/	/
CCOCCCNC(=O)C1CCC(CNS(=O)(=O)c2ccc(NC(C)=O)cc2)CC1 (stereo unspecified)	/	/	/	3.5%[15.4 µM]	/	/	/
Cc1cccc(NC(=O)Cn2nc(N3CCN(c4ccccc4)CC3)ccc2=O)c1C	/	/	/	-1.8%	/	/	/
Cc1nn(-c2ccc(C(=O)O)cc2)c2c1C(=O)CC(C)(C)C2	-1.0%	-3.0%	-1.7	1.6%	-0.4%	80.9*	-4.8%
COc1ccccc1C(=O)Nc1nnc(SCC(=O)Nc2ccc3c(c2)oc2ccccc23)s1	16.3%	-2.9%	1.8	-5.0%	-3.0%	45.3*	11.3µM*
Cc1ccc(C(=O)CSc2nnnn2C(C)C)c(C)c1	-7.7%	-2.0%	1.3	-5.3%	-5.9%	33.3*	0.318µM*
CCN(CCn1cccn1)Cc1cn[nH]c1-c1ccc(-c2ccccc2)cc1	4.0%	3.1%	11.1	2.6%	-1.8%	42.3	/
COc1ccccc1CCN=C(N)NS(=O)(=O)c1ccccc1F	-2.7%	-4.6%	6.4	10.7%	-2.2%	-4.9	/
Cc1cc(C)c2c(CC(=O)Nc3ccccc3C(F)(F)F)coc2c1	/	/	/	-2.6%	/	/	/
Cc1ccc(Cl)c2sc(NC(=O)CS(=O)(=O)c3ccc(Cl)cc3)nc12	/	/	/	5.9%[15.4 µM]	/	/	/
CC(C)Cc1nc2oc3c(NCC4CCCO4)ncnc3c2c2c1CCC2 (stereo unspecified)	-30.6%	4.9%	-3.6	3.3%	-2.0%	58.5*	-4.4%
COC(=O)[C@H](Cc1ccccc1)NC(=O)N1CCCCC1C (stereo partly specified)	0.3%	-3.4%	10.2	1.5%	-2.5%	117.0*	0.7%
O=S1(=O)CC(N2CCCCC2)CN1Cc1cn(Cc2ccc(Cl)cc2)nn1 (stereo unspecified)	/	/	/	-2.2%	/	/	/
CC(N)C(=O)c1ccccc1 (stereo unspecified)	/	/	/	0.9%[157 µM]	/	/	/
COc1ccccc1CN(C)S(=O)(=O)c1cccs1	-14.3%	-1.1%	5.6	-0.6%	4.1%	68.6*	3.2%
O=C(CSCc1cccc(Cl)c1)OCc1nc2ccsc2c(=O)[nH]1	/	/	/	0.9%	-4.8%	/	/
